Measured values as given in PubChem BioAssay (NCATS).
Inconclusive results are not listed. The source made the active and inactive calls. The call rests on the fitted dose curve; in most records, active means well fitted inhibition curve with a large enough effect; inconclusive means small, poorly fitted or top-dose-only effect; inactive means flat fitted curve, though single readings scatter.

target: Phospholipid hydroperoxide glutathione peroxidase GPX4 (Homo sapiens) (UniProt P36969); test: Primary qHTS Assay for Inhibitors of Recombinant Selenoprotein Glutathione Peroxidase 4 (GPX4) (AID 1845192); details: recombinant GPX4, GR-coupled NADPH fluorescence, 15 min; series mostly up to 27.8 µM; activity change, negative = inhibition: at the top concentration; further: nearly all actives have a fitted effect of over 65% in size
Sequence (P36969 whole entry, looked up): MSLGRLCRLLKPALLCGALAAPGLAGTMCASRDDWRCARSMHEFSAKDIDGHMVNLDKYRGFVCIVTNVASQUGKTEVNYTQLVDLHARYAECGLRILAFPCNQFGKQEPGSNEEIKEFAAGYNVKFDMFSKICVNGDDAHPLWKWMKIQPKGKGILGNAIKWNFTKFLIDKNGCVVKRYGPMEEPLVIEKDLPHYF
How it was run: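 qHTS, GR-coupled: GPX4 200 nM + cpd 30 min RT → GSH 1 mM, NADPH 0.5 mM, GR 100 nM → CHP 0.5 mM start; fluor 340/450 at t0 and t15 min; no-enzyme wells as control.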
On the % scale 0 is the no-effect control and ±100 the full control effect.

Compound | activity change, negative = inhibition | outcome
CC1(C)C[C@H]2C=C(C=O)[C@]3(C(=O)O)C[C@]3(C)[C@H]2C1 | -26.1% [at 50 µM] (inactive) | 
C=C1CC[C@]2(C(=O)O[C@@H]3O[C@H](CO)[C@@H](O)[C@H](O)[C@H]3O)CC[C@]3(C)C(=CCC4[C@@]5(C)C[C@H](O)[C@@H](O[C@@H]6O[C@H](C(=O)O)[C@@H](O)[C@H](O)[C@H]6O)[C@](C)(C=O)C5CC[C@]43C)C2C1 (some centres undefined) | 3.97% [at 15.3 µM] (inactive) | 
O=C(CCCCC1CCCCC1)N1CCC(c2cnc[nH]2)CC1 | 4.84% [at 50 µM] (inactive) | 
Nc1ccc(-n2nc(C(F)(F)F)cc2C(F)(F)F)cc1 |  | inactive [at 50 µM]
CC1(C)C2CC[C@@]34CC(CC[C@H]3[C@]2(C)CC[C@@H]1O[C@@H]1O[C@H](CO)[C@@H](O)[C@H](O)[C@H]1O)[C@](C)(O)C4 (some centres undefined) | 2.46% (inactive) | 
CC(=O)OC1C(O)/C(C)=C\C2C(OC(=O)c3ccccc3)C(C)CC2(OC(C)=O)C(OC(C)=O)C(C)/C=C/C(C)(C)C1OC(C)=O (centres undefined) | -2.25% [at 15.3 µM] (inactive) | 
CC1=C2CC(O)(C(C)(C)O)C(O[C@@H]3O[C@H](CO)[C@@H](O)[C@H](O)[C@H]3O)CC(C)C2CC1=O (some centres undefined) |  | inactive
C=CCC/C=C/C#CCCCCCCCC[C@H]1C(=O)O[C@H](C)[C@@H]1O | -9.58% (inactive) | 
CC(=O)C1CCC(=O)N1Cc1ccccc1 (centres undefined) | 1.68% [at 50 µM] (inactive) | 
O=C(O)CCc1cccc(O)c1O[C@@H]1O[C@H](CO)[C@@H](O)[C@H](O)[C@H]1O | -1.02% (inactive) | 
CC(=O)/C=C/[C@H]1[C@](C)(O)[C@@H](O)[C@H](O)C2C(C)(C)CCC[C@@]21C (some centres undefined) | -9.3% (inactive) | 
C[C@@H]1O[C@@H](O[C@H]2[C@H](O[C@H]3[C@H](O[C@H]4CC[C@@]5(C)C(CC[C@]6(C)C5CC=C5[C@@H]7CC(C)(C)C[C@@H](O)[C@]7(C)CC[C@]56C)[C@@]4(C)CO)O[C@H](C(=O)O)[C@@H](O)[C@@H]3O)O[C@H](C(=O)O)[C@H](O)[C@@H]2O)[C@H](O)[C@H](O)[C@H]1O (some centres undefined) | -14% [at 15.3 µM] (inactive) | 
COc1ccc(C(=O)NCc2cc(C(C)C)no2)cc1OC1CCN(C)CC1 | 12.1% [at 50 µM] (inactive) | 
COc1cc(C(CO)CO[C@@H]2O[C@H](CO)[C@@H](O)[C@H](O)[C@H]2O)ccc1O (some centres undefined) | -2.25% (inactive) | 
COc1ccc(C2OCC3C(c4cc(OC)c5c(c4)OCO5)OCC23)cc1OC (centres undefined) | -6.43% (inactive) | 
CC1(C)CCC[C@@]2(C)[C@H]1[C@H](O)C=C(CO)[C@]2(O)CO | -8.22% [at 50 µM] (inactive) | 
NC(Cc1c[nH]c2ccc(O)cc12)C(=O)O (centres undefined) |  | inactive [at 50 µM]
C=C1C(O)CCC2(C)CC3(OC)OC(=O)C(C)=C3CC12 (centres undefined) |  | inactive [at 50 µM]
O=C1NC(=O)/C(=C/c2cccc(C(F)(F)F)c2)S1 | -8.44% [at 50 µM] (inactive) | 
CC(=O)NCC1CN(c2ccc(-c3ccc(CNCc4cn[nH]n4)cc3)c(F)c2)C(=O)O1 (centres undefined) | 8.29% [at 50 µM] (inactive) | 

Compound | activity change, negative = inhibition | outcome
C/C=C(\C)C(=O)OC1C2(O)CC3=C4CC(=O)OC(c5ccoc5)C4(C)CCC3C(C)(C2=O)C(C(OC(C)=O)C(=O)OC)C1(C)C (centres undefined) | -2.1% [at 15.3 µM] (inactive) | 
CC(=O)/C=C/C1C(C)CC(O[C@@H]2O[C@H](CO)[C@@H](O)[C@H](O)[C@H]2O)CC1(C)C (some centres undefined) |  | inactive
CC1(C)Oc2ncnc(N)c2N=C1c1ccc(C2CCC(CC(=O)O)CC2)cc1 (centres undefined) | -6.86% [at 50 µM] (inactive) | 
Cn1cc(Nc2cnccc2C(=O)O)c2cccnc21 | -3.28% [at 50 µM] (inactive) | 
COc1cccc(C(=O)NCCNc2nc3cc(C)cc(C)c3cc2C#N)c1 | 1.83% [at 50 µM] (inactive) | 
O=C(O)c1ccnc2cc(C(OCC3CCC(F)(F)CC3)c3ccccc3Cl)[nH]c12 (centres undefined) | -4.08% [at 50 µM] (inactive) | 
OC[C@H]1O[C@@H](OCc2ccccc2)[C@H](O)[C@@H](O)[C@@H]1O | -3.76% [at 50 µM] (inactive) | 
Cc1ccc(COC(=O)N2CC[C@@H](CNc3ncccn3)[C@@H](F)C2)cc1 | -5.78% [at 50 µM] (inactive) | 
C=C1C(OC(C)=O)CCC2(C)CC3(O)OC(=O)C(C)=C3CC12 (centres undefined) | 2.77% (inactive) | 
CC1CCC23COC(=O)C2=CC(O)CC3C1(C)CCc1ccoc1 (centres undefined) | -4.58% (inactive) | 
C[C@H]1CC[C@@]2(OC1)O[C@H]1CC3C4CC[C@H]5C[C@@H](O[C@@H]6O[C@H](CO)[C@H](O[C@@H]7O[C@H](CO)[C@@H](O)[C@H](O[C@@H]8OC[C@@H](O)[C@H](O)[C@H]8O)[C@H]7O[C@@H]7O[C@H](CO)[C@@H](O)[C@H](O)[C@H]7O)[C@H](O)[C@H]6O)[C@H](O)C[C@]5(C)C4=CC(=O)[C@]3(C)[C@H]1[C@@H]2C (some centres undefined) |  | inactive [at 15.3 µM]
O=C(OCC(O)CO[C@@H]1O[C@H](C(=O)O)[C@@H](O)[C@H](O)[C@H]1O)c1ccccc1 (some centres undefined) | 0.967% (inactive) | 
C[C@@H]1C[C@@H](O)[C@@]23CO[C@]2(CO)CCC[C@@H]3[C@@]12C[C@@H](c1ccoc1)OC2=O | 2.66% (inactive) | 
C[C@H]1/C=C/C=C/C=C/C=C/C=C/[C@@H](O)[C@H](C(=O)O)[C@H](O)C[C@H](O)CCC[C@H](O)C[C@H](O)C[C@H](O)[C@@H](C)C(=O)O[C@@H]1C | -9.87% [at 15.3 µM] (inactive) | 
C=C1C(OC(C)=O)[C@@]23CCC4[C@](C)(C(=O)O)CCC[C@@]4(C)[C@]2(O)CC[C@H]1C3 (some centres undefined) | -19.2% (inactive) | 
C=C(CCO)C(=O)OCC1OCC(OC(=O)C(=C)CCO[C@@H]2O[C@H](COC(=O)C(=C)CCO[C@@H]3O[C@H](CO)[C@@H](O)[C@H](O)[C@H]3O)[C@@H](O)[C@H](O)[C@H]2O)C(O)C1O (some centres undefined) |  | inactive [at 15.3 µM]
CC1(C)CC[C@]2(C(=O)O[C@@H]3O[C@H](CO)[C@@H](O)[C@H](O)[C@H]3O)CC[C@]3(C)C(=CCC4[C@@]5(C)CC[C@H](O[C@H]6O[C@H](CO)[C@@H](O)[C@H](O[C@@H]7O[C@H](CO)[C@@H](O)[C@H](O)[C@H]7O)[C@H]6O)C(C)(C)C5CC[C@]43C)[C@@H]2C1 (some centres undefined) | 4.48% [at 15.3 µM] (inactive) | 
CCCC(=O)Nc1cccc(NC(=O)c2ccccc2Br)c1 | 1.57% [at 50 µM] (inactive) | 
Cc1cc(O[C@@H]2O[C@H](COC(=O)CC(=O)O)[C@@H](O)[C@H](O)[C@H]2O)c(C(C)C)cc1O | -3.2% (inactive) | 
